Most compounds without a hit are left out; they make up all but 8.3% or so of the library.
MCF10A rerep – induces DNA re-replication in MCF 10a normal breast cells | MCF 10A DNA re-replication, Hoechst nuclear intensity, 48 h | Potency, µM (titrated, usually from 46.1 µM), inactives show at the top dose activity, positive = re-replication, most hits filed as activators | 350,000 compounds, 2.9% hits; also: potency is read from the fitted curve at half-maximal effect; % of control where 0% means no effect; nearly all actives have a fitted effect of over 50% in size
BCR signal inh – chronic active BCR signaling inhibition; ABC-DLBCL IkBa-CBG/CBR reporter, luminescence ratio, 4 h; Potency, µM (highest dose often 46.1 µM), without a hit: at the top dose activity change, negative = inhibition, most hits filed as inhibitors; 340,000 compounds, 0.05% hits; AID 493014; active = well fitted inhibition curve with a large enough effect in the signal ratio, with a control signal flat, not every such curve was filed as active; inconclusive = small, poorly fitted or top-dose-only effect, or effect the other way, or a change in a side signal; the % refers to the signal ratio;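 also: potency is read from the fitted curve at half-maximal effect; plate controls were basal doxycycline-induced cells for no effect and cells given 10 µM MG132 for full effect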
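Concentration-response series (up to 46 uM) were applied to TMD8 dual-reporter cells for 4 h at 37C with doxycycline. Green/red ratio, after filter-overlap correction, defined %Activity; red signal alone was normalised to basal cells and zero luminescence.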
RORg inh – ROR gamma (mouse) transcription inhibition; 310,000 compounds, 5.4% hits; P51450; Drosophila S2 Gal4-RORgamma UAS-luciferase reporter, 20 h; Potency, µM (series often up to 53.6 µM), inactives show at the top dose activity change, negative = inhibition, most hits filed as inhibitors; also: potency is read from the fitted curve at half-maximal effect; % is scaled to controls: 0 for no effect and ±100 for the full control effect; nearly all actives have a fitted effect of over 60% in size
Target sequence (P51450 whole entry, looked up, the tested form may be a part): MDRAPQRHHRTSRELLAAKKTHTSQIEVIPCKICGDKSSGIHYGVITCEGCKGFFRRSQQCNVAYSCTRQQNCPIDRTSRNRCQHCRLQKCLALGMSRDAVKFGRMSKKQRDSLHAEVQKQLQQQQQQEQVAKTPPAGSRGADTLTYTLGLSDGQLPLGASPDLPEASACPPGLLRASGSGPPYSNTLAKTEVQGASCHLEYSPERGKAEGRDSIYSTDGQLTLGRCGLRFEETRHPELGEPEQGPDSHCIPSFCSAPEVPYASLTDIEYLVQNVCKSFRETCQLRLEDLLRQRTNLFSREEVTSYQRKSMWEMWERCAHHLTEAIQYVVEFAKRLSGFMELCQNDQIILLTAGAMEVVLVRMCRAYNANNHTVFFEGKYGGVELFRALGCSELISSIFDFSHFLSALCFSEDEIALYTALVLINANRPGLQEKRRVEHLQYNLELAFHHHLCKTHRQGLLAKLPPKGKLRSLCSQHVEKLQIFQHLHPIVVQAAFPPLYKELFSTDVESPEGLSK
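Using a luciferase readout, inhibitors were identified by reduced reporter activity in Drosophila cells coexpressing a copper-inducible Gal4–ROR gamma fusion and UAS-driven Photinus luciferase, incubated 20 hr after 700 uM copper sulfate.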
Gal4-VP16 FLuc – counter-screen for ROR gamma inhibitors: Gal4-VP16 reporter | Drosophila S2 Gal4-VP16 UAS-luciferase, luminescence, 20 h | Potency, µM (highest dose often 53.6 µM), without a hit: at the highest dose activity, negative = inhibition, most hits filed as inhibitors | 310,000 compounds, 3.5% hits | AID 2546;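 also: Gal4-VP16 expression switched on by copper sulfate through the metallothionein promoter; potency is read from the fitted curve at half-maximal effect; % is scaled to controls: 0 for no effect and ±100 for the full control effect; nearly all actives have a fitted effect of over 50% in size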
SW480 rereplic – inducers of DNA re-replication in SW480 colon cancer cells. Potency, µM (top dose mostly 46.1 µM), for inactives: top-dose re-replication activation, actives largely listed as activators. 340,000 compounds, 1.8% hits. SW480 DNA re-replication, Hoechst DNA content imaging, 48 h; also: potency is read from the fitted curve at half-maximal effect; % of control where 0% means no effect; nearly all actives have a fitted effect of over 55% in size
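Cells (250 per well) received 23 nL compound or DMSO by pin tool and were kept 48 hr at 37 C, 5% CO2. Nuclei were then stained with Hoechst for 40 min and scanned for DNA content.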
Giardia kill – Giardia lamblia killing | activity change, % at 7.66 µM, hits read low | 340,000 compounds, 0.15% hits | AID 540267 | Giardia lamblia trophozoite viability; in the data active = activity change below about -80%; inconclusive = between about -30% and that limit;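 also: parasites exposed to compound for two days anaerobically before the ATP read; % is scaled to controls: 0 for no effect and ±100 for the full control effect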
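Trophozoite viability was measured as ATP-dependent luminescence, read 15-30 min after reagent addition. Before that, parasites at 100 cells/well were exposed to compounds for 48 h, anaerobically, at 37 deg C.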
* = called active by the depositor; ? = inconclusive; / = no result given; [ ] = remark or other dose. Unless noted, calls follow the shape of the dose curve; as a rule, active = well fitted curve in the direction sought with a large enough effect; inconclusive = small, poorly fitted or top-dose-only effect, or another doubt; inactive = no such curve, though single readings can be large; an effect the other way counts as inactive or inconclusive.

SMILES | MCF10A rerep | BCR signal inh | RORg inh | Gal4-VP16 FLuc | SW480 rereplic | Giardia kill
O=C(NC(=S)Nc1c(Cl)ccc2nsnc12)c1ccccc1F | 6.2% | 6.4% | 1.41µM* | -11.5% | 3.3% | 24.2
Cc1ccc2oc(-c3cccc(NC(=O)C4CCCO4)c3)nc2c1 (configuration not stated) | -3.1% | 10.1% | ? | ? | -1.1% | 9.6
CCNC(=O)c1c(NC(=O)C2COc3ccccc3O2)sc2c1CCCC2 (configuration not stated) | ? | -1.9% | ? | 11.2µM* | 4.0% | -11.7
CCOc1ccc(/C=C/C(=O)Nc2cccc(C(C)=O)c2)cc1 | ? | -1.1% | 1.12µM* | 4.47µM* | ? | -14.5
C[C@@H](C(=O)Nc1nc(-c2ccccn2)cs1)N1C(=O)C2CCCCC2C1=O (some centres not stated) | ? | ? | 12.6µM* | ? | 12.7% | -7.7
O=C(CSc1ncccn1)N/N=C/c1cccs1 | 0.517µM* | 2.1% | 2.6% | 14.8% | ? | 8.2
O=S(=O)(NCc1ccccn1)c1ccc(Cl)s1 | 3.2% | -0.3% | 8.91µM* | ? | -75.8% | -6.8
CCNC(=S)Nc1cccc([N+](=O)[O-])c1 | 2.9% | 5.2% | -0.5% | -1.5% | -8.8% | /
CCc1cccc(NC(=O)CSc2nc3ccccc3nc2N2CCCCC2)c1 | / | / | / | / | / | 2.9
CCCCCCCCCC(=O)O[C@H](CC(=O)O)C[N+](C)(C)C | / | / | 3.2% | 4.8% | / | /
COc1cc(/C=N/NC(=O)c2cccc(N3CCCC3=O)c2)ccc1O | 5.2% | -19.3% | -39.0% | -27.7% | ? | -3.0
Cc1cc(C)cc(Oc2cc(NC(=O)c3cn(C)nc3C)cc([N+](=O)[O-])c2)c1 | 23.5% | -9.9% | ? | 7.94µM* | 3.8% | 10.6
CCN(c1cccc(C)c1)S(=O)(=O)c1c(C)[nH]c(=O)[nH]c1=O | 18.8% | ? | -6.3% | -4.0% | 1.0% | 0.8
COc1ccccc1N1CCN(C(=S)Nc2ccccc2)CC1 | 12.7% | -2.9% | ? | ? | 1.3% | -4.7
O=C(O)c1ccc(-n2c(-c3ccc(Br)cc3)n[nH]c2=S)cc1 | -3.4% | ? | 1.8% | 2.2% | 4.7% | 2.2
CC(Oc1ccc(F)cc1F)C(=O)NNC(=S)NCC1CCCO1 (configuration not stated) | -0.1% | -0.2% | 11.2µM* | ? | -4.6% | -4.4
N#C/C(=C\C=C\c1ccccc1[N+](=O)[O-])C(=O)NCc1ccccc1 | 3.66µM* | ? | 14.1µM* | ? | 20.6µM* | -7.2
Cc1sc2nc3c(SC(C)C(=O)O)cc(C(=O)c4ccccc4O)cn3c(=O)c2c1C (configuration not stated) | 16.4µM* | ? | -12.1% | -12.5% | -5.6% | 4.7
COCCNc1cc(C)nc2cc(-c3ccc(C)cc3)nn12 | ? | ? | ? | 4.6% | 16.4µM* | -10.2
Cc1cc(NC(=O)c2cncc(Br)c2)ccc1NC(=O)c1cc2ccccc2o1 | 2.91µM* | 0.2% | ? | 11.2µM* | ? | -17.7
CCCn1nc(C(=O)N2CC(=O)Nc3ccccc32)c2ccccc2c1=O | 14.6µM* | ? | -18.8% | -2.4% | 14.6µM* | -3.7
O=C(CCSc1ccccc1)NNC(=O)c1ccccc1F | 10.3% | -4.6% | / | / | ? | 5.5
O=C1CC(N2CCN(S(=O)(=O)c3ccccc3F)CC2)C(=O)N1c1ccccc1F (configuration not stated) | -1.0% | / | / | / | -9.1% | 3.8
CCCCCCCCc1nnc(N)s1 | 1.9% | 5.3% | 27.3% | 2.4% | 5.0% | 8.4
Cc1nn(-c2ccccc2)cc1C(=S)Nc1ccccc1 | 11.9% | -13.4% | 11.2µM* | 10.0% | 4.5% | 28.7
Cc1cccc(C)c1NC(=O)CN(C)S(=O)(=O)c1ccc(-c2ccc(=O)[nH]n2)s1 | ? | 5.5% | -21.8% | 8.0% | -24.8% | -27.5
